In PubChem BioAssay (NCI):
About 83,000 compounds went through this panel and 20% of them were active in at least one assay; those are over-represented in the sample as a whole.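 Values shown are percent growth following 48 h exposure of cells in 96-well plates to a single concentration of compound; below 10 was considered active.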 Values without a mark were called inactive. Calls of active or inactive are those of the source.

What was measured:
Test in all cases: NCI-60 one-dose screen, 48 h (100 = growth as untreated, 0 = no growth, -100 = all killed)
Details in all cases: 10 µM unless noted
HCT-15 colon = tested on: HCT-15 colon
HT29 colon = tested on: HT29 colon
SNB-19 CNS = tested on: SNB-19 CNS
U251 CNS = tested on: U251 CNS
PC-3 prostate = tested on: PC-3 prostate
SK-MEL-5 melanoma = tested on: SK-MEL-5 melanoma
UACC-62 melanoma = tested on: UACC-62 melanoma
LOX IMVI melanoma = tested on: LOX IMVI melanoma
SK-MEL-28 melanoma = tested on: SK-MEL-28 melanoma
SNB-75 CNS = tested on: SNB-75 CNS

Row | Structure (SMILES) | growth (HCT-15 colon) | growth (HT29 colon) | growth (SNB-19 CNS) | growth (U251 CNS) | growth (PC-3 prostate) | growth (SK-MEL-5 melanoma) | growth (UACC-62 melanoma) | growth (LOX IMVI melanoma) | growth (SK-MEL-28 melanoma) | growth (SNB-75 CNS)
1 | COc1ccc(/C=C2\CN(C(=O)CCN3CCC(=NO)CC3)C/C(=C\c3ccc(OC)cc3)C2=O)cc1 | -12.8% (active) | -48.2% (active) | 8.36% (active) | -46.2% (active) | 12.1% | -55.7% (active) | -70.2% (active) | -91.8% (active) | -30.5% (active) | –
2 | COc1cc(C#N)cc(OC)c1OCCN(CCOc1c(OC)cc(C#N)cc1OC)S(=O)(=O)c1ccc(C)cc1 | 108% | 111% | – | 103% | – | 61.8% | 96.8% | 93.1% | 118% | 92.7%
3 | C/C(=C(/c1ccc(O)cc1)c1ccc(Cl)cc1)c1ccccc1 | -81.9% (active) | -66.6% (active) | -86.2% (active) | -94.6% (active) | -74.6% (active) | -98.9% (active) | -94.5% (active) | -95.7% (active) | -96.3% (active) | –
4 | COc1cccc(NC(=O)c2sc3nc4c(cc3c2N)CN(Cc2ccccc2)CC4)c1 | 42.2% | 44.5% | – | – | 71.1% | 62.6% | 35.1% | 67.4% | 76.8% | -19.7% (active)
5 | Cn1c2ccccc2c2c3[nH]c(=O)[nH]c(=O)c3c3c4ccccc4n(C)c3c21 | 24.2% | 14.4% | – | 21.9% | 41.1% | 29.3% | 43% | 22.5% | 27.2% | -38.4% (active)
6 | COc1ccc(-c2cn3c(-c4ccc(OC)cc4)cnc3c(Oc3ccc4c(C)cc(=O)oc4c3)n2)cc1 | 63.4% | 25.4% | – | 22.6% | 17.7% | 28.6% | 50.1% | 8.02% (active) | -17.4% (active) | 14.3%
7 | CC[C@H](CO)Nc1nc(NCc2ccccc2)n2ncc(C(C)C)c2n1 | 2.45% (active) | 3.07% (active) | – | 5.23% (active) | – | -17.6% (active) | -41.8% (active) | 4.45% (active) | -16.9% (active) | -73.4% (active)
8 | COc1ccc(C(=O)COc2ccc(/C=C3\Oc4ccc(Cl)cc4C3=O)cc2)cc1 | 103% | 109% | – | 96.7% | – | 78.8% | 83.6% | 92% | 79.9% | 88.8%
9 | O=C(CN1CCN(c2cc3c(cc2F)c(=O)c(C(=O)N/N=C/c2ccccc2)cn3C2CC2)CC1)N/N=C\c1ccccc1 | 53.9% | 73.4% | 74% | 83.7% | 50% | 83% | 71.4% | 72.6% | 88.9% | –
10 | Cc1cc(Cl)ccc1Nc1nc(C(F)(F)F)ccc1C(=O)N/N=C/c1ccc(F)cc1 | 6.36% (active) | 4.55% (active) | – | 3.86% (active) | – | 5.06% (active) | 15.4% | 0.251% (active) | 34.1% | 42%
11 | COc1ccc(S(=O)(=O)NCCCNc2nccc(-c3c(-c4cccc(N)c4)nc4sccn34)n2)cc1 | 89.2% | 59.7% | 110% | 106% | 81.4% | 81.3% | 53% | 96.4% | 93.1% | –
12 | Nc1c(C(=O)Nc2ccccc2Cl)sc2nc3c(cc12)CCCCCC3 | 25.8% | 9.39% (active) | – | 42% | 77.5% | 32.6% | – | 51% | 57.9% | -20.3% (active)
13 | O=C(CN1CCN(c2cc3c(cc2F)c(=O)c(C(=O)O)cn3C2CC2)CC1)Nc1nc(-c2ccc(Cl)cc2)cs1 | 15.7% | 10.4% | 22.5% | 8.26% (active) | 17.7% | 10.4% | 20.1% | -42.4% (active) | 42.6% | –
14 | CCOC(=O)c1cnc2cc(Cl)c(F)cc2c1Nc1cccc(NS(C)(=O)=O)c1 | 89.3% | 122% | 93.9% | 106% | 101% | 98.3% | 87.8% | 91.2% | 114% | –
15 | O=[N+]([O-])c1cccc(-c2nc3sccn3c2-c2ccnc(NCCCNS(=O)(=O)c3ccc(F)cc3)n2)c1 | -3.76% (active) | 18.4% | 29.3% | 26.8% | -3.27% (active) | -76.7% (active) | -45% (active) | -21.3% (active) | -1.76% (active) | –
16 | OC(c1cccc(C(F)(F)F)c1)c1cnccc1NC1CCCCCC1 (stereo not drawn) | 8.21% (active) | -6.41% (active) | 69.3% | -2.39% (active) | 22.4% | -68.2% (active) | 55% | -18.7% (active) | -12.9% (active) | –

Row | Structure (SMILES) | growth (HCT-15 colon) | growth (HT29 colon) | growth (SNB-19 CNS) | growth (U251 CNS) | growth (PC-3 prostate) | growth (SK-MEL-5 melanoma) | growth (UACC-62 melanoma) | growth (LOX IMVI melanoma) | growth (SK-MEL-28 melanoma) | growth (SNB-75 CNS)
17 | Nc1c(C(=O)Nc2ccccc2)sc2nc3c(cc12)CN(CCc1ccccc1)CC3 | 107% | 104% | 95.4% | 91.3% | 88.1% | 92.9% | 86.4% | 87.5% | 106% | –
18 | CCCCN(CCCC)CCC(C)(O)c1cc2ccccc2c2ccccc12 (stereo not drawn) | 82.2% | 39.7% | – | 86.3% | 47.5% | 102% | – | 45.7% | 121% | 106%
19 | O=[N+]([O-])c1c(F)cccc1Nc1cccc(F)c1 | 104% | 97.5% | – | 105% | 103% | 101% | – | 102% | 118% | 81.6%
20 | CCOC(=O)Cc1cnn(C)c1NC(=O)c1ccc(Cl)cc1NC(C)=O | 110% | 110% | – | 111% | 94.6% | 95.3% | 99.7% | 107% | 130% | 76%
21 | COc1cc(/C=C2\CN(C(=O)CCN3CCC(=NO)CC3)C/C(=C\c3cc(OC)c(OC)c(OC)c3)C2=O)cc(OC)c1OC | -54.7% (active) | -70% (active) | -90.1% (active) | -68.6% (active) | -54.3% (active) | -61.2% (active) | -70.7% (active) | -85.2% (active) | -76.7% (active) | –
22 | O=C(Nc1cccc2c1C(=O)c1cccc(Nc3cccc4c3C(=O)c3cccc(NC(=O)c5ccccc5)c3C4=O)c1C2=O)c1ccccc1 | 110% | 124% | – | 109% | 87.2% | 112% | – | 98.1% | 118% | 92.8%
23 | Cn1c(=O)c2c(ncn2CC[N+](C)(C)C)n(C)c1=O | 112% | 93.8% | 101% | 101% | 94.5% | 102% | 86.9% | 99.6% | 106% | –
24 | COc1ccc2c(c1)C(=O)/C(=C/c1cccc(OCC(=O)Nc3nc4c(s3)CCCC4)c1)O2 | -15.7% (active) | -74.3% (active) | – | 41.9% | – | -14% (active) | 79.1% | -70.3% (active) | 38.1% | 19%
25 | CCCCN(CC)CCCCCCCCCCN1CCCc2cc(OC)ccc21 | 38.1% | 19.2% | – | 87.4% | 29.9% | 92.1% | – | 15% | 119% | 93.2%
26 | CCOC(=O)c1cnc2ccc(Br)cc2c1Nc1cccc(S(=O)(=O)NC)c1 | 80.5% | 101% | 100% | 109% | 102% | 96.6% | 96.9% | 93.6% | 122% | –
27 | Cc1cc(N/N=C/c2nc(-c3ccc(Cl)cc3)oc2C)c2cc(Br)ccc2n1 | -20.3% (active) | -45.8% (active) | 41.6% | -33.3% (active) | 80.2% | 91.9% | 58.2% | -43.4% (active) | 17.5% | –
28 | O=c1cc(-c2ccccc2)[nH]c2ccccc12 | 17.5% | 15.3% | – | 27.2% | 27.1% | 29.4% | 64.5% | 57.7% | 62.4% | 30%
29 | Cc1ccc2cnc(N)c(C#Cc3cncc(C(=O)Nc4ccc(CN5CCN(C)CC5)c(C(F)(F)F)c4)c3)c2c1 | -91.9% (active) | -69.9% (active) | -99.1% (active) | -89.5% (active) | -71% (active) | -95.6% (active) | -85.5% (active) | -92.4% (active) | -90.8% (active) | –
30 | C(=N\Nc1ccccn1)/c1ccccn1 | 42.7% | 19% | 40.4% | 13.4% | 63.5% | -4.55% (active) | 2.66% (active) | -11.6% (active) | 34.8% | –
31 | COc1ccc(-c2cn3c(ccc4ccccc43)n2)cc1 | 92.4% | 108% | 99.3% | 105% | 89.2% | 78% | 85.3% | 95.1% | 117% | –
